Experimental findings from PubChem BioAssay AID2283176 (EPA ToxCast) are described below.

SMILES strings stand for the structures. Inconclusive results are not listed. Activity calls are given as the source filed them. Rule for the calls: active = hit-call score of the fitted dose curve at least 0.9, where 1 is the maximum; inconclusive = response in the unintended direction; inactive = score below 0.9.

human MAP Kinase-Activated Protein Kinase 5 (MAPKAPK5), MAPKAPK5 (gene 8550), sequence (Q8IW41 whole entry, looked up): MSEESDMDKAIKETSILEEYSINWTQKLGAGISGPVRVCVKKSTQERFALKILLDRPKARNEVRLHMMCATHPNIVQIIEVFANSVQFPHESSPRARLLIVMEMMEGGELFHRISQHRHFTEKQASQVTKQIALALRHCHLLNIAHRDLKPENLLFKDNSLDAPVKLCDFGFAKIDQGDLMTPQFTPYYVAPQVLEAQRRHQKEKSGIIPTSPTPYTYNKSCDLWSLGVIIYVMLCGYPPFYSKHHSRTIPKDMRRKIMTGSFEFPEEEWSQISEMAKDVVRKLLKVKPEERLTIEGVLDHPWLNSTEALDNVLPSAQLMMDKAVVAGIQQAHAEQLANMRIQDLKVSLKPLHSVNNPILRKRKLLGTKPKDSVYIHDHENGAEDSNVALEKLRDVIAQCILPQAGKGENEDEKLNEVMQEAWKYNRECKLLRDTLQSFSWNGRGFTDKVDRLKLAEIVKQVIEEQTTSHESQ

The target in this assay is human MAP Kinase-Activated Protein Kinase 5 (MAPKAPK5), MAPKAPK5 (gene 8550) (UniProt Q8IW41). Nature of the assay: NVS_ENZ_hMAPKAPK5: NovaScreen (NVS) Enzymatic Assay for human MAP Kinase-Activated Protein Kinase 5 (MAPKAPK5). The protocol:
NVS_ENZ_hMAPKAPK5 is a biochemical, single-readout assay that uses extracted gene-proteins in a cell-free assay. Measurements were taken 1 hour after chemical dosing in a 384-well plate.NVS_ENZ_hMAPKAPK5 is one of one assay component(s) measured or calculated from the NVS_ENZ_hMAPKAPK5 assay. It is designed to make measurements of enzyme activity, a form of enzyme reporter, as detected with fluorescence intensity signals by Fluorescence and electrophoretic mobility shift technology.Data from the assay component NVS_ENZ_hMAPKAPK5 was analyzed into 1 assay endpoint. This assay endpoint, NVS_ENZ_hMAPKAPK5, was analyzed in the positive analysis fitting direction relative to DMSO as the negative control and baseline of activity. Using a type of enzyme reporter, loss-of-signal activity can be used to understand changes in the enzymatic activity as they relate to the gene MAPKAPK5. Furthermore, this assay endpoint can be referred to as a primary readout, because this assay […]. To generalize the intended target to other relatable targets, this assay endpoint is annotated to the kinase intended target family, where the subfamily is serine/threonine kinase.
Binding assays used specific radioligands (tritiated, iodinated) with non-radioactive competitive displacement ligands in agonist or antagonist protocols (as indicated) and various reference compounds and inhibitors to titrate specific binding to receptors and transporters. Most enzyme assays (CYPs, kinases, phosphatases, proteases, HDACs) used recombinant protein and specific substrates (fluorescence mostly, some colorimetric and radioactive) and inhibitors, followed by a biochemical separation of substrate and product. All assays for the biochemical HTS were initially run in duplicate at a single concentration (10 uM for CYP450 assays and 25 uM for all others). Assay-chemical combinations meeting a pre-defined threshold (e.g., 30% inhibition and other criteria defined below) were then run in singleton concentration-response format with maximum concentration of 20 uM for CYPs and 50 uM for all others. Each assay was run with positive and negative controls, and concurrent controls on every plate. The follow-up (secondary) screen tested active chemical-pairs in concentration series, as well as a few additional assays not tested in the primary screen, some selected negative inactives, and several cases re-run in the concentration series for confirmatory purposes.
Usually AC50 stands for the midpoint of the concentration-response curve, whichever way the signal moves. On to `S=C([S-])NCCNC(=S)[S-].[Mn+2]`, for which the AC50 is 0.789 µM (active).
Turning to `CCOC(=O)[C@H](C)Oc1ccc(Oc2nc3ccc(Cl)cc3o2)cc1`, the molecule was classed as inactive.
Take `S=C(S)NCCNC(=S)S.[Mn+2].[S-]C([S-])=NCCN=C([S-])[S-].[Zn+2]`: the AC50 is 2.41 µM (active).
For the molecule `CCN(CC)C(=O)c1cccc(C)c1`, the call was inactive.
For `O=C(Nc1ccc([N+](=O)[O-])cc1Cl)c1cc(Cl)ccc1O`, the result was inactive.
Take `N#CSCSc1nc2ccccc2s1`: the AC50 is 14.7 µM (active).
Take `O=C(O)C1(C(=O)Nc2ccc(Cl)cc2Cl)CC1`: the AC50 is 19.1 µM (active).
